Most compounds without a hit are left out; they make up all but 11% or so of the library.
HPGD block = qHTS Assay for Inhibitors of HPGD (15-Hydroxyprostaglandin Dehydrogenase); purified HPGD, NADH fluorescence kinetic, PGE2 substrate; 150,000 compounds, 4.3% hits; Potency, µM, usual class: inhibitors; active means well fitted inhibition curve with a large enough effect, not every such curve was filed as active; inconclusive means small, poorly fitted or top-dose-only effect, or another doubt; inactive means no such curve, though single readings can be large or run the other way
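20 nM HPGD preincubated 15 min at room temperature with compound in 50 mM Tris-HCl pH 8, 0.01% Tween 20. Started with 1 mM NAD+ and 30 uM prostaglandin E2; NADH fluorescence (360/450 nm) read 5 times over 30-s intervals, last minus first.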
PNC assembly inh = High Content Assay for Compounds that inhibit the Assembly of the Perinucleolar Compartment; PC3M PTB-GFP, PNC prevalence imaging, 16 h; active compounds read low; activity change (PNC), negative = inhibition, % at 10 µM; 140,000 compounds, 3.1% hits;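 active means readout at or below -70, meaning at least 70% loss of cells showing the perinucleolar compartment, a nuclear body marking cancer cells; inconclusive means readout between -30 and a set limit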
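PC3M cells stably expressing PTB-GFP, 750–1000 cells/well, treated 16 h at 37 °C with compound (23 nl of library stock), in duplicate. After paraformaldehyde fixation and Hoechst stain, imaged at 20x; PNC prevalence scored by image analysis.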
IMPase Li cell = qHTS Assay for Identifying the Cell-Membrane Permeable IMPase Inhibitors: Potentiation with Lithium | CHO-M1 cells, IP1 TR-FRET (IP-One), carbachol + lithium | Potency, µM (highest dose often 59.4 µM), actives largely listed as inhibitors | 210,000 compounds, 0.35% hits | AID 1457, 2008;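 further: IP1 builds up when IMPase is blocked and the TR-FRET signal falls; nearly all actives have a fitted effect of over 50% in size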
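Readout is a homogeneous TR-FRET IP1 immunoassay (Ex 320, Em 665 and 620), where raised cytosolic IP1 lowers signal. Cells were CHO-M1 treated 30 min at 37C with test compounds plus a little lithium; AC50 values came from Hill-equation fitting.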
IMPase inh = qHTS Assay for Identifying the Cell-Membrane Permeable IMPase Inhibitors. Inositol monophosphatase 1 (Rattus norvegicus), P97697. CHO-M1 cells, IP1 accumulation, HTRF TR-FRET ratio. inhibition (IP1 accumulation), % at 46.1 µM. 120,000 tested, under 10 active. AID 901, 2007; active means well fitted curve in the direction sought with a large enough effect in the signal ratio, not every such curve was filed as active; inconclusive means small, poorly fitted or top-dose-only effect, or a change in a side signal; inactive means no such curve, though single readings can be large or run the other way; the % refers to the signal ratio;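 further: cells stimulated with carbachol in lithium chloride buffer; higher means more IMPase inhibition seen as more IP1 and lower FRET ratio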
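CHO-M1 cells (CHO stably expressing M1 receptor), compound up to 46 uM final, stimulated with carbachol (50 uM as added) in buffer with 50mM LiCl, pH 7.4, 30 min at 37C. Cytosolic IP1 read by TR-FRET; AC50 from Hill fits.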
ALOX12 inhib = qHTS Assay for Inhibitors of 12-hLO (12-human lipoxygenase); 150,000 compounds, 0.12% hits; AID 1452, 2008; purified 12-hLO, xylenol orange hydroperoxide absorbance; Polyunsaturated fatty acid lipoxygenase ALOX12 (Homo sapiens), P18054; Potency, µM (titrated, usually from 57.1 µM), hits mostly inhibitors; further: nearly all actives have a fitted effect of over 55% in size
Target sequence (P18054 whole entry, looked up): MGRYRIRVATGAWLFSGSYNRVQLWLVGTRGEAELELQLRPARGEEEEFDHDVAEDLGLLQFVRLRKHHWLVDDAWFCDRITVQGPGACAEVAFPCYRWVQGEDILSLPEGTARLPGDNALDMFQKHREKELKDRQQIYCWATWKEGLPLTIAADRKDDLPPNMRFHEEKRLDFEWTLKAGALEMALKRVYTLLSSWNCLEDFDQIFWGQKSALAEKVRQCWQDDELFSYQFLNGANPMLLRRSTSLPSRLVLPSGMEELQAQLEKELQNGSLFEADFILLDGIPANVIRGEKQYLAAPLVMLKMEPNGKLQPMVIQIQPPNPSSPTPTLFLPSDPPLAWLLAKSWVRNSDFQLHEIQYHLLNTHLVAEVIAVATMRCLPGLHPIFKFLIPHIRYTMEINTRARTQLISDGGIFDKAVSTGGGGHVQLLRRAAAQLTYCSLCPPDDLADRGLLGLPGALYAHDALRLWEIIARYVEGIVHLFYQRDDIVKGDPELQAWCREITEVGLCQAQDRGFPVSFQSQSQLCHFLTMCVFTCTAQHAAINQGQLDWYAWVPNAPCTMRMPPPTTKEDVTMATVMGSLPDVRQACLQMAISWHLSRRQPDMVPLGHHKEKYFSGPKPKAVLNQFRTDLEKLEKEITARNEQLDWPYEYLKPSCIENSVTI
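Hydroperoxide formation by human 12-lipoxygenase from 40 uM arachidonic acid was followed colorimetrically via ferric-xylenol orange complex, using the 573/405 nm absorbance ratio. Enzyme concentration was 150 nM, with 30 min reaction at room temperature.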
ALDH1A1 inh = qHTS Assay for Inhibitors of Aldehyde Dehydrogenase 1 (ALDH1A1); Potency, µM (series often up to 75.3 µM), actives largely listed as inhibitors; Purified ALDH1A1, NADH fluorescence, propionaldehyde substrate; 220,000 compounds, 7.3% hits; active means well fitted inhibition curve with a large enough effect, not every such curve was filed as active; inconclusive means small, poorly fitted or top-dose-only effect, or another doubt; inactive means no such curve, though single readings can be large or run the other way
Hits are given with their value; i = inactive; ? = inconclusive; nt = not tested or not shown; [ ] = remark or other dose. Unless noted, the call rests on the fitted dose curve; in most records, active means well fitted curve in the direction sought with a large enough effect; inconclusive means small, poorly fitted or top-dose-only effect, or another doubt; inactive means no such curve, though single readings can be large; an effect the other way counts as inactive or inconclusive.

SMILES | HPGD block | PNC assembly inh | IMPase Li cell | IMPase inh | ALOX12 inhib | ALDH1A1 inh
Cc1oc(-c2cc(F)ccc2F)nc1CN1CCN(c2ncnc3ccccc23)CC1 | nt | nt | i | nt | nt | 7.9µM
Cc1ccc(S(=O)(=O)N2CCOCC2)cc1C(=O)Nc1c(C)n(C)n(-c2ccccc2)c1=O | i | -100 | i | i | i | i
CN(C)N1C(N)=C(C#N)C(c2cccs2)C2=C1CC(C)(C)CC2=O (stereo unspecified) | nt | nt | i | nt | nt | 10µM
CC(C)Cn1c(SC(C)C(=O)Nc2ccc3c(c2)OCCO3)nc2ccccc2c1=O (stereo unspecified) | i | i | i | i | i | 15.8µM
O=C(/C=C/c1ccccc1Cl)N(Cc1ccc(Cl)cc1)C1CCS(=O)(=O)C1 (stereo unspecified) | i | -98 | i | nt | i | i
O=C(O)C1CCN(C(=O)c2ccco2)CC1 | nt | nt | i | nt | nt | i
CCCN1CN(Cc2ccccc2)CNC1=S | i | ? | i | i | i | i
O=C(/C=C/c1ccco1)N1CCN(S(=O)(=O)/C=C/c2ccccc2)CC1 | nt | nt | i | nt | nt | 7.9µM
Cc1cc2ccccc2n1CCNC(=O)c1ccccc1F | nt | nt | nt | i | nt | nt
COc1ccc2oc(=O)c(C(=O)Nc3ccc(C(=O)O)cc3)cc2c1 | nt | nt | nt | i | nt | nt
CC(=O)NCCc1ccc(O)c(O)c1 | ? | nt | i | i | i | 28µM
COc1ccc(-n2c(-c3ccco3)n[nH]c2=S)cc1 | ? | i | i | i | i | ?
O=C(CCl)Nc1ccc(-c2ccccc2)cc1 | nt | nt | i | nt | nt | 0.251µM
CC(=O)Nc1ccc(NC(=O)COc2ccc([N+](=O)[O-])cc2)cc1 | nt | nt | i | nt | nt | 11.2µM
O=[N+]([O-])c1ccc(N2CCN(C(=S)Nc3ccc(F)cc3F)CC2)cc1 | nt | nt | i | nt | nt | 11µM
c1cn(-c2ccnc(-c3ccc4c(c3)OCO4)n2)cn1 | nt | nt | i | nt | nt | ?
Cc1nc2sc3c(c2c(=O)[nH]1)CCC3 | i | i | i | i | i | i
COC(=O)c1ccc(C(NC(=O)OCc2ccccc2)/C(F)=C/[C@@H](C)C(=O)Nc2ccc(OC)cc2)cc1 (stereo partly specified) | i | nt | i | nt | i | i
Cn1c(Cc2ccccc2)nnc1SCC(=O)c1ccc(Br)s1 | 28.2µM | i | i | i | i | 14.1µM
CCOc1ccc(-n2c(Cc3cc(=O)[nH]c(=O)[nH]3)nnc2SCC(N)=O)cc1 | i | -84 | i | i | i | i
C=CCn1c(SC(C)C(N)=O)nc2sc(CC)cc2c1=O (stereo unspecified) | nt | nt | i | nt | nt | 8.9µM
Cc1ccc(C)c(SCC(=O)OCC(=O)c2ccco2)c1 | 18µM | i | i | i | i | ?
O=C1[C@H]2[C@H]3[C@H](O)[C@H](O)C/C(=N/OC[C@@H](O)COCc4ccco4)[C@H]3CC[C@@H]2C(=O)N1C[C@@H]1CCCO1 | nt | nt | nt | nt | nt | i[13.5 µM]
O=C(c1cc2nc(-c3ccco3)cc(C(F)(F)F)n2n1)N1CCCCCC1 | ? | i | i | i | i | ?
COC(=O)c1cc(NC(=O)c2c(Cl)nc3sccn23)cc(C(=O)OC)c1 | ? | i | 11.2µM | i | i | i
SMILES | HPGD block | PNC assembly inh | IMPase Li cell | IMPase inh | ALOX12 inhib | ALDH1A1 inh
CCN1C(=O)N/C(=C/c2ccc(C)o2)C1=O | i | i | i | nt | i | 15µM
O=C(O)c1cc2c(s1)CCCC2 | i | i | i | i | i | i
Cc1cc(C=O)c(C)n1-c1ccc(Oc2ccc([N+](=O)[O-])cn2)cc1 | i | -118 | i | nt | i | 10µM
Cc1cc(=O)c2ccccc2n1Cc1ccccc1 | nt | nt | i | nt | nt | i
CC(=O)OC1CC[C@]2(C)C(CC(OC(C)=O)[C@]3(C)C2CC[C@@]2(C)C(c4ccoc4)OC(=O)C4O[C@]432)C1(C)C (stereo partly specified) | i | nt | i | nt | i | i
CCC(=O)Nc1ccc(N2CCCCC2)cc1 | i | i | i | i | i | i
CC1=N/C(=C\c2ccc([N+](=O)[O-])cc2)C(=O)N1c1cc(Cl)ccc1C | i | i | i | i | i | 11µM
O=C1NC(=O)/C(=C\c2cn(Cc3ccccc3F)c3ccccc23)N1 | nt | nt | i | nt | nt | 14µM
NCc1ccc(C(=O)O)cc1 | i | nt | i | nt | i[11.4 µM] | i[13.5 µM]
O/N=C\c1ccc(-c2ccccc2)o1 | 14µM | ? | i | nt | i | i
CCOC(=O)C1=C(CC)OC(N)=C(C#N)C1c1cccs1 (stereo unspecified) | i | i | i | i | i | ?
O=C1Nc2ccc(Br)cc2C1(O)Cc1ccccn1 (stereo unspecified) | i | -114 | i | i | i | i
CC(C)NC(=O)Cn1nnc(-c2ccc(Cl)cc2)n1 | nt | i | nt | i | i | 10µM
Cc1c(NC(=O)Nc2ccc(Cl)c(C(F)(F)F)c2)c(=O)n(-c2ccccc2)n1C | nt | nt | nt | i | nt | nt
COc1ccc(NC(=O)CSc2ncnc3c2cnn3Cc2ccccc2)cc1OC | i | i | i | i | i | ?
Cc1ccc2[nH]c(=S)cc(C)c2c1 | 7.1µM | i | ? | i | i | 3.2µM
CN1CCc2nc(SCC(=O)Nc3ccc(OC(F)(F)F)cc3)c(C#N)c(-c3cccs3)c2C1 | i | i | i | nt | i | 3.16µM
O=C(Cn1cc2c(n1)CCCCC2)N1CCCCC1 | i | -119.3 | i | i | i | i
CCCOc1ccc(C(=O)Nc2ccc3nn(-c4ccc(OC)c(Cl)c4)nc3c2)cc1 | nt | nt | nt | i | nt | nt
CCOC(=O)c1csc(-n2nc(C)cc2C(F)(F)F)n1 | nt | nt | i | nt | nt | i
CC(=O)NCCNc1nc(-c2ccc(C(=O)N(C)C)cc2)nc2ccccc12 | nt | nt | i | nt | nt | i
COc1cc(C)c(NC(=S)Nc2ccc(Cl)c(Cl)c2)cc1OC | 16µM | ? | i | i | ? | 8.9µM
O=C(/C=C\c1ccc(O)c(O)c1)OCCc1ccccc1 | nt | nt | nt | i | ? | nt

Bioassay records as filed in PubChem BioAssay.
